Screening results as filed in PubChem BioAssay.
Shown is part of a subset that was picked to be rich in hits.
Tgondii IFNg = T. gondii growth inhibition under IFN-gamma; activity change, negative = inhibition, % (no concentration beside the values); AID 1259416; 69,000 compounds, 3.8% hits; Toxoplasma gondii growth in IFN-gamma-treated host cells; hits give low values; in the data active = activity change below about -70%, passing the limit was not always enough;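 also: host cells are HeLa cells infected with Toxoplasma gondii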
Numbers without * were called inactive.

For C=CC(=O)Nc1cccc(Nc2nc(Nc3ccc(NC4CN(CCF)C4)cc3OC)ncc2C(F)(F)F)c1 the results were Tgondii IFNg 12.5.
`C[C@]12CCC3c4ccc(O)cc4CCC3C1CC[C@@H]2O` (some centres not stated) gave Tgondii IFNg -73.7*.
Cc1ccc(-c2nnc(-c3nc(NCc4ccco4)c4ccccc4n3)o2)cc1 was read as Tgondii IFNg 35.0.
O=C(NCCc1ccco1)c1nc(Nc2ccc(F)cc2)c2ccccc2n1 was read as Tgondii IFNg 3.4.
`COc1ccc(CNC(=O)Cn2ncc3c(N4CCN(C)CC4)ncnc32)cc1` gave Tgondii IFNg -0.1.
Clc1ccc(Nc2nc(Nc3ccc(Cl)cc3)nc(Oc3ccccc3)n2)cc1 was read as Tgondii IFNg -100.2*.
Screening CC(C)c1n[nH]c2c1CN(C(=O)CCc1c[nH]c3ccccc13)CC2 returned Tgondii IFNg -53.9.
Screening CNC(=S)Sc1ccc(F)cc1F returned Tgondii IFNg 37.9.
For Cc1ccc(S(=O)(=O)Nc2ccc3c(c2)CC(=O)N([C@@H](C)CO)C[C@H](C)[C@H](CN(C)S(=O)(=O)c2ccccc2)O3)cc1 the results were Tgondii IFNg -32.9.
COc1ccccc1CNc1nc(-c2nnc(-c3cccc(Cl)c3)o2)nc2ccccc12 was read as Tgondii IFNg -62.4.
Screening O=C(Cn1ncc2c(N3CCN(c4ccccc4)CC3)ncnc21)Nc1ccccc1C(F)(F)F returned Tgondii IFNg -33.4.
`CO[C@H]1CN(C)C(=O)c2cc(NC(=O)Nc3c(C)noc3C)ccc2OC[C@H](C)NC[C@H]1C` gave Tgondii IFNg -1.3.
For CC(=O)Cc1ncn(-c2cc(C)on2)n1 the results were Tgondii IFNg -39.1.
COc1cccc(NC(=O)Cn2ncc3c(N4CCOCC4)ncnc32)c1 was read as Tgondii IFNg -40.1.
Screening O=C(NC1(N2CCCCC2)C(=O)c2ccccc2C1=O)c1ccc(C(F)(F)F)cc1 returned Tgondii IFNg 35.2.
`CCc1nc(SCc2nnc(-c3ccc(C)cc3)o2)c2c(C)c(C)sc2n1` gave Tgondii IFNg -31.9.
C#Cc1cccc(Nc2ncnc3cc(OCCOC)c(OCCOC)cc23)c1 was read as Tgondii IFNg -46.9.
`COc1ccc2c(c1)c(CC(=O)N1CCOCC1)c(C)n2C(=O)c1ccc(Cl)cc1` gave Tgondii IFNg -1.3.
Cc1ccc(S(=O)(=O)N(C)c2cncc(C(=O)N3CCCCCC3)c2)cc1 was read as Tgondii IFNg -10.5.
CCNC(=O)C1CCN(Cc2cccc(C(=O)Nc3c(C)noc3C)c2)C1 (configuration not stated) was read as Tgondii IFNg 1.6.
Screening Cc1ccc(NC(=O)Cn2ncc3c(N4CCN(c5ccccn5)CC4)ncnc32)cc1Cl returned Tgondii IFNg -73.7*.
Screening Cc1oc(-c2ccccc2Cl)cc1C(=O)NCCCc1ccncc1 returned Tgondii IFNg -59.8.
`Cc1ccc2oc(CN3CCCC(Cn4ccnc4)C3)c(C)c2c1` (configuration not stated) gave Tgondii IFNg -9.0.
Screening CCOc1cccc(C2c3[nH]c4ccccc4c3CCN2C(=O)c2ccc(OC)c(OC)c2)c1 (configuration not stated) returned Tgondii IFNg -88.5*.
For COc1ccc2nc(C)cc(SCC(=O)c3ccc(Cl)cc3)c2c1 the results were Tgondii IFNg 124.2.
`Cn1cc(C(=O)O)c(=O)c2ccccc21` gave Tgondii IFNg -6.1.
Screening Cc1ccc(N2CCOCC3(CCCN(S(C)(=O)=O)C3)C2)nn1 (configuration not stated) returned Tgondii IFNg -4.8.
`CC(C)(C(=O)N1CCC(Nc2nc3c(c(=O)[nH]2)CCCC3)CC1)c1ccc(Cl)cc1` gave Tgondii IFNg -101.4*.
`Cc1cc(C)cc(NC(=O)CC(=O)NCc2ccccc2)c1` gave Tgondii IFNg -85.5*.
CN(Cc1ncc[nH]1)c1nc(-c2cccnc2)nc2c1cnn2C was read as Tgondii IFNg -6.5.
CS(=O)(=O)NC1CCN(Cc2ccc3c(c2)OC(F)(F)O3)CC1 was read as Tgondii IFNg -11.4.
For Cc1cccc(C2c3[nH]c4ccccc4c3CCN2C(=O)c2ccccc2)c1 (configuration not stated) the results were Tgondii IFNg 135.4.
Screening NS(=O)(=O)c1ccc(-n2ncc3ccccc3c2=O)cc1 returned Tgondii IFNg -31.4.
For Cc1ccc(NC(=O)N2CCC3(CC2)Nc2ccccc2-n2cccc23)c(Cl)c1 the results were Tgondii IFNg 339.4.
Screening Cc1cccnc1CN1CCN(Cc2cnc(-c3ccco3)nc2)CC1 returned Tgondii IFNg 17.8.
Screening CC(C)C(=O)N1CCC2(CC1)Nc1ccc(Cl)cc1-n1cccc12 returned Tgondii IFNg 45.4.
`Clc1ccccc1-c1nc(NCCCc2ccccc2)c2ccccc2n1` gave Tgondii IFNg -38.3.
Cc1ccc(C2c3[nH]c4ccccc4c3CCN2C(=O)CCc2ccccc2)cc1 (configuration not stated) was read as Tgondii IFNg -79.9*.
CN(C)S(=O)(=O)c1ccc(CCC(=O)NC2CC(C)(C)Oc3ccccc32)cc1 (configuration not stated) was read as Tgondii IFNg 0.7.
`Cc1ccc(CNC(=O)c2ccc(-c3nc(CN4CCc5ccccc54)c(C)o3)cc2)cc1` gave Tgondii IFNg 72.2.
Cc1ccc(Cl)cc1NC(=O)COc1ccccc1Br was read as Tgondii IFNg -83.1*.
For CCC1=N[C@]2(CC[C@@H]3CN(c4ncc(C)cn4)C[C@H]32)C(=O)N1CC1CC1 the results were Tgondii IFNg 2.9.
Screening CCNC(=O)c1cccc(-c2cc(N)nc3[nH]ccc23)c1 returned Tgondii IFNg 21.9.
For COc1cc(N2CC[C@]3(CCC[C@H](CNC(=O)N(C)C)O3)C2)ncn1 the results were Tgondii IFNg -27.2.
CC(C)Oc1ccc(C2NC(=O)c3ccccc3O2)cc1 (configuration not stated) was read as Tgondii IFNg -97.8*.
`Cc1nc(-c2ccc(F)cc2)sc1CCNC(=O)C(=O)Nc1ccc2c(c1)OCCO2` gave Tgondii IFNg -39.6.
Cn1cc(-c2ccc(C(=O)N3CCCC(c4ccccc4)CC3)cn2)cn1 (configuration not stated) was read as Tgondii IFNg -9.3.
`CC[C@]1(O)CC2CN(CCc3c([nH]c4ccccc34)[C@@](C(=O)OC)(c3cc4c(cc3OC)N(C)[C@H]3[C@@](O)(C(=O)OC)[C@H](OC(C)=O)[C@]5(CC)C=CCN6CC[C@]43[C@@H]65)C2)C1` (some centres not stated) gave Tgondii IFNg -82.0*.
`O=C(COc1ccccc1)N1CCc2c([nH]c3ccccc23)C1c1ccc(Cl)cc1` (configuration not stated) gave Tgondii IFNg -69.7.
Screening O=C(NCc1cccc(F)c1)c1cc2c(s1)CCN2C(=O)c1ccccc1 returned Tgondii IFNg -81.8*.
`COc1ccc(-c2nc3c(s2)CN(S(=O)(=O)c2ccccc2C)CC3)cc1OC` gave Tgondii IFNg -93.8*.
For O=C(c1ccccc1F)N1CCN(S(=O)(=O)c2cc3c4c(c2)CCC(=O)N4CCC3)CC1 the results were Tgondii IFNg 12.1.
For Cn1c(SCc2nccn2Cc2ccc(Cl)cc2)nnc1C(F)(F)F the results were Tgondii IFNg 48.5.
Screening O=C1Cc2cc(-c3ccc4c(c3)OCO4)ccc2N1 returned Tgondii IFNg -74.6*.
`CC(C)C(=O)Nc1ccc(N2CCN(C(=O)c3ccccc3)CC2)c(Cl)c1` gave Tgondii IFNg -22.3.
For Cc1c[nH]c(C(=O)N2CCCC3(CC2)CNC(=O)O3)c1 (configuration not stated) the results were Tgondii IFNg -30.2.
`CC(C)C/C=C(\CN1CCOC2(CNCCOC2)C1)c1ccccc1` (configuration not stated) gave Tgondii IFNg -31.8.
For O=C(Nc1cccnc1)C1CCC2(CCN(S(=O)(=O)c3ccc(F)cc3)CC2)O1 (configuration not stated) the results were Tgondii IFNg 3.2.
